{
  "source": "the supplement of paper PMC6897291",
  "system": "RIVA",
  "assay": "growth inhibition by drug alone (1 - RLU/untreated control) (fraction); higher = stronger inhibition",
  "details": "177Lu-lilotomab satetraxetan 0 ug/ml",
  "description": "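RIVA (RI-1) ABC-DLBCL cells were pretreated or not for 18 h with 0.5 ug/ml 177Lu-lilotomab satetraxetan (600 MBq/mg), washed and seeded (3000 cells/well) on 384-well plates pre-printed with the Selleck Cambridge Cancer Compound library. Viability was read by RealTime-Glo luminescence on days 3-6 after seeding. Effect = 1 - RLU/mean RLU of the 48 untreated no-drug control wells per plate; Bliss score = (M-E)/(1-Fa).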",
  "note": "Where a name gives a salt, the structure may show the parent alone.",
  "data": [
    {"smiles": "Cc1cc(O)c2c(c1)C(=O)c1cccc(O)c1C2=O", "note": "[Chrysophanic acid (Chrysophanol)]", "values": [
      {"measurement": "growth inhibition by drug alone", "setting": "10 nM, time (day): 3", "value": -0.266},
      {"measurement": "growth inhibition by drug alone", "setting": "10 nM, time (day): 4", "value": -0.269},
      {"measurement": "growth inhibition by drug alone", "setting": "10 nM, time (day): 5", "value": -0.305},
      {"measurement": "growth inhibition by drug alone", "setting": "10 nM, time (day): 6", "value": -0.322},
      {"measurement": "growth inhibition by drug alone", "setting": "100 nM, time (day): 3", "value": -0.0635},
      {"measurement": "growth inhibition by drug alone", "setting": "100 nM, time (day): 4", "value": -0.135},
      {"measurement": "growth inhibition by drug alone", "setting": "100 nM, time (day): 5", "value": -0.0963},
      {"measurement": "growth inhibition by drug alone", "setting": "100 nM, time (day): 6", "value": -0.115}
    ]},
    {"smiles": "Nc1ccc(-c2ccc3ncc4ccc(=O)n(-c5cccc(C(F)(F)F)c5)c4c3c2)cn1", "note": "[Torin 2]", "values": [
      {"measurement": "growth inhibition by drug alone", "setting": "10 nM, time (day): 3", "value": 0.402},
      {"measurement": "growth inhibition by drug alone", "setting": "10 nM, time (day): 4", "value": 0.267},
      {"measurement": "growth inhibition by drug alone", "setting": "10 nM, time (day): 5", "value": 0.158},
      {"measurement": "growth inhibition by drug alone", "setting": "10 nM, time (day): 6", "value": -0.141},
      {"measurement": "growth inhibition by drug alone", "setting": "100 nM, time (day): 3", "value": 0.769},
      {"measurement": "growth inhibition by drug alone", "setting": "100 nM, time (day): 4", "value": 0.804},
      {"measurement": "growth inhibition by drug alone", "setting": "100 nM, time (day): 5", "value": 0.808},
      {"measurement": "growth inhibition by drug alone", "setting": "100 nM, time (day): 6", "value": 0.781}
    ]},
    {"smiles": "CNC(=O)c1cc(Oc2ccc(NC(=O)Nc3ccc(Cl)c(C(F)(F)F)c3)cc2)ccn1", "note": "[Sorafenib (Nexavar)]", "values": [
      {"measurement": "growth inhibition by drug alone", "setting": "10 nM, time (day): 3", "value": -0.0351},
      {"measurement": "growth inhibition by drug alone", "setting": "10 nM, time (day): 4", "value": -0.0584},
      {"measurement": "growth inhibition by drug alone", "setting": "10 nM, time (day): 5", "value": -0.0811},
      {"measurement": "growth inhibition by drug alone", "setting": "10 nM, time (day): 6", "value": -0.269},
      {"measurement": "growth inhibition by drug alone", "setting": "100 nM, time (day): 3", "value": -0.171},
      {"measurement": "growth inhibition by drug alone", "setting": "100 nM, time (day): 4", "value": -0.0734},
      {"measurement": "growth inhibition by drug alone", "setting": "100 nM, time (day): 5", "value": -0.0752},
      {"measurement": "growth inhibition by drug alone", "setting": "100 nM, time (day): 6", "value": -0.125}
    ]},
    {"smiles": "O=C1CN2Cc3c(ccc(Cl)c3Cl)N=C2N1", "note": "[Anagrelide hydrochloride]", "values": [
      {"measurement": "growth inhibition by drug alone", "setting": "10 nM, time (day): 3", "value": 0.16},
      {"measurement": "growth inhibition by drug alone", "setting": "10 nM, time (day): 4", "value": 0.111},
      {"measurement": "growth inhibition by drug alone", "setting": "10 nM, time (day): 5", "value": 0.0638},
      {"measurement": "growth inhibition by drug alone", "setting": "10 nM, time (day): 6", "value": -0.0807},
      {"measurement": "growth inhibition by drug alone", "setting": "100 nM, time (day): 3", "value": 0.214},
      {"measurement": "growth inhibition by drug alone", "setting": "100 nM, time (day): 4", "value": 0.214},
      {"measurement": "growth inhibition by drug alone", "setting": "100 nM, time (day): 5", "value": 0.119},
      {"measurement": "growth inhibition by drug alone", "setting": "100 nM, time (day): 6", "value": 0.0727}
    ]},
    {"smiles": "O=C(Nc1cccc(Cl)c1)Nc1ncc(CCNc2ncnc3ccsc23)s1", "values": [
      {"measurement": "growth inhibition by drug alone", "setting": "10 nM, time (day): 3", "value": 0.0836},
      {"measurement": "growth inhibition by drug alone", "setting": "10 nM, time (day): 4", "value": 0.115},
      {"measurement": "growth inhibition by drug alone", "setting": "10 nM, time (day): 5", "value": 0.215},
      {"measurement": "growth inhibition by drug alone", "setting": "10 nM, time (day): 6", "value": 0.331},
      {"measurement": "growth inhibition by drug alone", "setting": "100 nM, time (day): 3", "value": 0.0102},
      {"measurement": "growth inhibition by drug alone", "setting": "100 nM, time (day): 4", "value": 0.0483},
      {"measurement": "growth inhibition by drug alone", "setting": "100 nM, time (day): 5", "value": 0.135},
      {"measurement": "growth inhibition by drug alone", "setting": "100 nM, time (day): 6", "value": 0.239}
    ]}
  ]
}
